# Laboratory results as given in the supplement of paper PMC7380943.
# Tested on: CLZ3 (HCA2 human fibroblast dual HR-NHEJ reporter)
# Experiment: NHEJ repair efficiency (GFP+ cells) relative to control (log10 fold); higher = more non-homologous end joining
# Conditions: 5 µM; doxycycline 0.5 ug/mL
# 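Throughout, for HR repair efficiency (tdTomato+ cells) relative to control: compound given one day before doxycycline, which switches on I-SceI endonuclease expression to create double-strand breaks within the integrated reporter.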
# 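Throughout, for NHEJ repair efficiency (GFP+ cells) relative to control: compound given one day ahead of doxycycline, which switches on I-SceI endonuclease to cut the chromosomally integrated reporter and create DSBs.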
row,Compound,NHEJ repair efficiency (log10)
1,O=C(O)/C=C/c1ccccc1 [Cinnamic Acid],-0.0918
2,OC[C@H]1OC(O)[C@@H](O)[C@@H](O)[C@@H]1O (some centres undefined) [Mannose],0.0722
3,CCC/C=C1\OC(=O)C2=C1CCC1C3C=C4C(=O)O/C(=C\CCC)C4(CC3)C21 (centres undefined) [Levistilide A],-0.106
4,COc1c(O[C@@H]2O[C@H](C(=O)O)[C@@H](O)[C@H](O)[C@H]2O)cc(O)c2c(=O)cc(-c3ccccc3)oc12 [Wogonoside],-0.0783

# Tested on: CLZ3 (HCA2 human fibroblast dual HR-NHEJ reporter)
# Experiment: HR repair efficiency (tdTomato+ cells) relative to control (log10 fold); higher = more homologous recombination
# Conditions: 5 µM; doxycycline 0.5 ug/mL
row,Compound,HR repair efficiency (log10)
1,C[C@H]1O[C@H](O[C@@H]2[C@@H](O)[C@H](OCCc3ccc(O)c(O)c3)O[C@H](CO[C@H]3OCC(O)(CO)[C@@H]3O)[C@H]2OC(=O)/C=C/c2ccc(O)c(O)c2)[C@@H](O)[C@@H](O)[C@@H]1O (some centres undefined) [Forsythoside B],0.076
2,COc1cc(/C=C/CO)ccc1O[C@@H]1O[C@H](CO)[C@@H](O)[C@H](O)[C@H]1O [Coniferin],0.0767
3,CC(C)=CCC/C(C)=C/CC/C(C)=C/CC/C(C)=C/CC/C(C)=C/CC/C(C)=C/CC/C(C)=C/CC/C(C)=C/CC/C(C)=C/CO [Solanesol],-0.0545
4,NC(=O)NC1NC(=O)NC1=O (centres undefined) [Allantoin],0.00746
5,C[C@@H]1CC[C@@]2(OC1)O[C@H]1C[C@H]3[C@@H]4CC=C5C[C@@H](O[C@@H]6O[C@H](CO)[C@@H](O)[C@H](O)[C@H]6O)CC[C@]5(C)[C@H]4CC[C@]3(C)[C@H]1[C@@H]2C [Diosgenin glucoside],0.0102
6,O=C(/C=C/c1ccc(O)c2oc(-c3ccc(O)c(O)c3)cc12)O[C@H](Cc1ccc(O)c(O)c1)C(=O)O [Salvianolic Acid C],-0.0113
7,Oc1cc(O)c2cc(O)c(-c3ccc(O)c(O)c3)[o+]c2c1 [Cyanidin Chloride],0.00943
8,OCc1ccccc1O[C@@H]1O[C@H](CO)[C@@H](O)[C@H](O)[C@H]1O [Salicoside],0.251
9,CC1OC(OC2C(C)OC(OC(=O)C34CCC(C)(C)CC3C3=CCC5C6(C)CCC(OC7OC(C(=O)O)C(OC8OC(CO)C(OC9OC(CO)C(O)C(O)C9O)C(O)C8O)C(OC8OCC(O)C(O)C8O)C7O)C(C)(C=O)C6CCC5(C)C3(C)CC4)C(OC3OCC(O)C(O)C3OC3OCC(O)C(O)C3O)C2O)C(O)C(OC2OCC(O)C(O)C2O)C1O (centres undefined) [Gypenoside],0.115
10,C[C@H]1O[C@@H](O[C@H]2CC[C@@]3(C)[C@@H](CC[C@]4(C)[C@@H]3C=CC3=C5CC(C)(C)CC[C@]5(CO)[C@H](O)C[C@]34C)[C@]2(C)CO)[C@H](O)[C@@H](O[C@@H]2O[C@H](CO)[C@@H](O)[C@H](O)[C@H]2O)[C@H]1O [Saikosaponin B2],0.123
11,O=C1/C(=C2\Nc3ccccc3C2=O)Nc2ccccc21 [Indigo],-0.0903
12,C/C=C(/C)C(=O)O[C@@H]1[C@H](OC(=O)CC(C)C)c2c(ccc3ccc(=O)oc23)OC1(C)C [Praeruptorin C],0.00182
13,O=c1cc(-c2ccc(O)cc2)oc2cc(O)c([C@@H]3O[C@H](CO)[C@@H](O)[C@H](O)[C@H]3O)c(O)c12 [Isovitexin],0.0479
14,C[C@H](CC(=O)C[C@@H](C)[C@H]1C[C@H](O)[C@@]2(C)C3=C(C(=O)C[C@]12C)[C@@]1(C)CCC(=O)C(C)(C)[C@@H]1C[C@@H]3O)C(=O)O [Ganoderic Acid A],0.159
15,COc1cc(-c2oc3cc(O)cc(O)c3c(=O)c2O[C@@H]2O[C@H](CO[C@H]3O[C@H](C)[C@@H](O)[C@H](O)[C@@H]3O)[C@@H](O)[C@H](O)[C@H]2O)ccc1O [Narcissoside; Isorhamnetin-3-O-β-D-rutinoside],-0.0269
16,"O=C(C=Cc1ccc(O)c(O)c1)O[C@H]1[C@H](O)C[C@](O)(C(=O)O)C[C@H]1OC(=O)C=Cc1ccc(O)c(O)c1 [Isochlorogenic Acid C (4,5-Di-O-Caffeoylquinic Acid)]",-0.0644
17,O=Cc1ccc(CO)o1 [5-Hydroxymethyl-2-furaldehyde (5-HMF)],-0.326
18,COc1ccccc1 [Anisole],0.043
19,Oc1cc(O)c2c(c1)O[C@H](c1cc(O)c(O)c(O)c1)[C@H](O)C2 [(-)Epigallocatechin],-0.0527
20,"O=C(/C=C/c1ccc(O)c(O)c1)O[C@@H]1C[C@](OC(=O)/C=C/c2ccc(O)c(O)c2)(C(=O)O)C[C@@H](O)[C@H]1O [1,3-Di-O-Caffeoylquinic Acid]",-0.0833
